Test [1] concerns the target Phospholipid hydroperoxide glutathione peroxidase GPX4 (Homo sapiens) (UniProt P36969). The test is described as follows: Primary qHTS Assay for Inhibitors of Recombinant Selenoprotein Glutathione Peroxidase 4 (GPX4) (AID 1845192). For activity change, negative = inhibition: % is set by controls: 0 for no effect and ±100 for the full control effect. Note: nearly all actives have a fitted effect of over 65% in size. The method in brief:
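NADPH consumption, followed by fluorescence at 340/450 nm between 0 and 15 min, reports GPX4 activity via coupled glutathione reductase (100 nM). Enzyme 200 nM was pre-exposed to compound 30 min; 0.5 mM cumene hydroperoxide and 1 mM GSH served as substrates.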

Test [2] has as its target Luciferin 4-monooxygenase (Photinus pyralis) (UniProt P08659). The test is described as follows: Primary firefly luciferase (FLuc) qHTS assay for identification of artifact compounds. (AID 1845220).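 Note: plate controls were DMSO vehicle for no effect and no enzyme for full effect; nearly all actives have a fitted effect of over 60% in size.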 The gist of the method: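 Cell-free, 1536-well qHTS. Buffer pH 7.6 with 0.01% Tween-20 and 0.05% BSA; 10 uM D-luciferin, 10 uM ATP; 10 nM P. pyralis luciferase; luminescence after 5 min.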
Background: qHTS replaces the single test concentration by a dilution series.

The subject of test [3] is Nanoluciferase (engineered Oplophorus gracilirostris luciferase). The test is described as follows: Primary Nanoluciferase (NLuc) qHTS assay for identification of artifact compounds. (AID 1845222).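 Note: 0% = DMSO and -100% = no enzyme.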 The method in brief:
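Compounds are pinned into diluted (1:55) conditioned medium of NLuc-expressing S16 cells and held 15 min at room temperature protected from light. Nano-Glo substrate follows, and luminescence is read 5 min later.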

The nature of test [4]: Primary redox qHTS assay for identification of artifact compounds. (AID 1845223). The method in brief:
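Amplex Red (25 uM) and HRP (250 mU/mL) in HBSS, with compounds for 15 min, then 250 uM DTT for 30 min, room temperature, dark. Fluorescence 525/598 nm read; normalized to DMSO and 10 uM DA3003; Hill fit.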

Test [5] is described as follows: Quantitative High-Throughput drug screen in 47 multiple myeloma cell lines against the NCATS MIPE library collection: Delta47_JCRB cell viability assay (AID 1918925; note: nearly all actives have a fitted effect of over 45% in size; note: potency is the fitted concentration of half-maximal effect). The method in brief: (§1)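 Myeloma cells (500 per well) were exposed to MIPE 4.0 compounds by pin transfer and incubated 48 hours at 37C, 5% CO2. Viability was read as ATP by CellTiter-Glo luminescence, normalised to DMSO (100%) and media-only (0%) wells.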

A short description of test [6]: Quantitative High-Throughput drug screen in 47 multiple myeloma cell lines against the NCATS MIPE library collection: ARD_JJKsccE7 cell viability assay (AID 1918929; note: potency is the fitted concentration of half-maximal effect). The gist of the method:
as §1

Test [7] in a line: Quantitative High-Throughput drug screen in 47 multiple myeloma cell lines against the NCATS MIPE library collection: Karpas620_DSMZ cell viability assay (AID 1918959). Note: nearly all actives have a fitted effect of over 30% in size. Note: potency is the fitted concentration of half-maximal effect. The method in brief:
(§2)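 Luminescent ATP measurement with CellTiter-Glo gives viability, scaled between DMSO-only wells (100%) and media-only wells (0%). Cells, 500 per well, faced library compounds for 48 hours at 37C.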

Test [8] in a line: Quantitative High-Throughput drug screen in 47 multiple myeloma cell lines against the NCATS MIPE library collection: KMM1_JCRB cell viability assay (AID 1918960). Note: nearly all actives have a fitted effect of over 30% in size. Note: potency is the fitted concentration of half-maximal effect. The method in brief: (§3)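 Myeloma cells at 500 per well in 1536-well format treated with MIPE 4.0 library by pin transfer for 48 h at 37C, 5% CO2. Viability from ATP luminescence (CellTiter-Glo), normalized to DMSO (100%) and media-only (0%) wells.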

Test [9] is described as follows: Quantitative High-Throughput drug screen in 47 multiple myeloma cell lines against the NCATS MIPE library collection: KHM11_PLB cell viability assay (AID 1918962). Note: nearly all actives have a fitted effect of over 35% in size. Note: potency is the fitted concentration of half-maximal effect. The method in brief: as §2
Test [10] can be described thus: Quantitative High-Throughput drug screen in 47 multiple myeloma cell lines against the NCATS MIPE library collection: JIM3_ECACC cell viability assay (AID 1918963; note: nearly all actives have a fitted effect of over 35% in size; note: potency is the fitted concentration of half-maximal effect). The method in brief: as §2
Test [11] can be described thus: Quantitative High-Throughput drug screen in 47 multiple myeloma cell lines against the NCATS MIPE library collection: JIM1_ECACC cell viability assay (AID 1918964; note: potency is the fitted concentration of half-maximal effect). The gist of the method:
as §1

Test [12] is described as follows: Quantitative High-Throughput drug screen in 47 multiple myeloma cell lines against the NCATS MIPE library collection: INA6_PLB cell viability assay (AID 1918965; note: nearly all actives have a fitted effect of over 55% in size; note: potency is the fitted concentration of half-maximal effect). The method in brief:
(§4)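 Steps: seed 500 cells per well; pin-transfer MIPE 4.0 library; incubate 48 h at 37C, 5% CO2, humidified; add CellTiter-Glo, 5 min room temperature; read luminescence.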

Test [13] in a line: Quantitative High-Throughput drug screen in 47 multiple myeloma cell lines against the NCATS MIPE library collection: H1112_PLB cell viability assay (AID 1918967; note: nearly all actives have a fitted effect of over 30% in size; note: potency is the fitted concentration of half-maximal effect). The gist of the method: as §1
A short description of test [14]: Quantitative High-Throughput drug screen in 47 multiple myeloma cell lines against the NCATS MIPE library collection: EJM_DSMZ cell viability assay (AID 1918926; note: nearly all actives have a fitted effect of over 30% in size; note: potency is the fitted concentration of half-maximal effect). The method in brief:
as §1

A short description of test [15]: Quantitative High-Throughput drug screen in 47 multiple myeloma cell lines against the NCATS MIPE library collection: AMO1_DSMZ cell viability assay (AID 1918927; note: nearly all actives have a fitted effect of over 30% in size; note: potency is the fitted concentration of half-maximal effect). The method in brief: as §1
Test [16] in a line: Quantitative High-Throughput drug screen in 47 multiple myeloma cell lines against the NCATS MIPE library collection: FR4_PLB cell viability assay (AID 1918924; note: nearly all actives have a fitted effect of over 35% in size; note: potency is the fitted concentration of half-maximal effect). The gist of the method:
as §2

Test [17] is described as follows: Quantitative High-Throughput drug screen in 47 multiple myeloma cell lines against the NCATS MIPE library collection: ARP1_JJKsccF8 cell viability assay (AID 1918928; note: nearly all actives have a fitted effect of over 40% in size; note: potency is the fitted concentration of half-maximal effect). The gist of the method: as §3
Test [18] can be described thus: Quantitative High-Throughput drug screen in 47 multiple myeloma cell lines against the NCATS MIPE library collection: Karpas417_ECACC cell viability assay (AID 1918961). Note: potency is the fitted concentration of half-maximal effect. As to conditions: Karpas417 myeloma viability, CellTiter-Glo ATP luminescence, 48 h; viability (% of DMSO): at 45.8 µM (top of the series). The method in brief:
as §4

Test [19] can be described thus: Quantitative High-Throughput drug screen in 47 multiple myeloma cell lines against the NCATS MIPE library collection: JJN3_DSMZ cell viability assay (AID 1918966; note: nearly all actives have a fitted effect of over 50% in size; note: potency is the fitted concentration of half-maximal effect). The gist of the method:
as §1

A number with no mark means an inactive call. Inconclusive results are not listed. Calls of active or inactive are those of the source. Calls come from the whole dose curve; as a rule, active = well fitted curve in the direction sought with a large enough effect; inconclusive = small, poorly fitted or top-dose-only effect, or another doubt; inactive = no such curve, though single readings can be large; an effect the other way counts as inactive or inconclusive.

Sequence of Phospholipid hydroperoxide glutathione peroxidase GPX4 (Homo sapiens) (P36969 whole entry, looked up): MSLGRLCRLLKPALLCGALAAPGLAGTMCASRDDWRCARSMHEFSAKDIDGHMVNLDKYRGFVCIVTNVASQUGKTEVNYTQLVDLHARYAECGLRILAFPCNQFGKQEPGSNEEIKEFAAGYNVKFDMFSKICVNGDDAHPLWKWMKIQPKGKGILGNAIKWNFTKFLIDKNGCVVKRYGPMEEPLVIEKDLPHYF

As for `Nc1[nH]nc2nnc(-c3c(-c4ccccc4)nn4ccccc34)cc12`, the Potency result in test [1], in test [2] and in test [3] was “inactive” in each case. Besides, in test [4], the compound was classed as inactive. For the same compound, the Potency is 4.69 µM (active) in [5]; 2.96 µM (active) in [6]; 16.6 µM (active) in test [7]; 4.69 µM (active) in test [8]; 10.5 µM (active) in [9]; 9.35 µM (active) in test [10]. Moreover, the Potency in test [11] was 3.32 µM (active); in test [12] it was 1.05 µM (active); in test [13], 4.18 µM (active).

Regarding `CN1CCN(c2cccc(Nc3nc4c(-c5ccc(S(C)(=O)=O)cc5)cccn4n3)c2)CC1`, the Potency result in test [1], in test [2] and in test [3] was “inactive” in each case. The Potency is 4.18 µM (active) in [14]; 4.18 µM (active) in test [15]; 1.32 µM (active) in test [6]; 0.833 µM (active) in test [7]; 1.66 µM (active) in [8]; 2.35 µM (active) in test [9]. Moreover, the Potency was 0.662 µM (active) in test [11], 0.59 µM (active) in test [12] and 2.35 µM (active) in test [13].

Consider `CC(C)[C@H](O)C(=O)N[C@@H](C)C(=O)N[C@@H]1C(=O)N(C)CCc2ccccc21`, for which the Potency entry in test [1], in test [16], in [15], in [17], in test [6] and in test [7] was “inactive” each time. The Potency result in [8], in test [9], in test [10] and in test [13] was “inactive” throughout.

Consider `CC(C)Oc1cc(Nc2nc(N[C@@H](C)c3ccc(F)cn3)ncc2Cl)[nH]n1`, for which the Potency result in [1] is “inactive”. In addition, the Potency in test [5] was 8.33 µM (active); in [14], 20.9 µM (active); in test [15], 18.7 µM (active); in [6], 14.8 µM (active); in test [8], 16.6 µM (active); in test [18], 2.64 µM (active). Moreover, the Potency in test [9] is 10.5 µM (active); in test [10] it was 8.33 µM (active); in [11], 20.9 µM (active); in test [12] it was 7.43 µM (active); in test [19] it was 20.9 µM (active).

Regarding `Cc1ccc(C2=Nc3ccc(Cl)cc3OC2)cc1`, the Potency entry in test [1], in test [14], in test [7], in test [10] and in test [13] was “inactive” in each case. The Potency was 4.69 µM (active) in test [16], 1.18 µM (active) in test [15], 3.32 µM (active) in test [8] and 5.26 µM (active) in [19].

Regarding `O=C1CCCC(=O)C1C(=O)c1ccc(C(F)(F)F)cc1[N+](=O)[O-]`, the Potency result in test [1], in test [16], in test [14], in [17], in test [7] and in test [9] was “inactive” throughout. Besides, the Potency result in [10], in test [12], in test [19] and in test [13] was “inactive” in each case. Besides, the Potency in test [6] is 6.62 µM (active).

Consider `CNC(=O)c1cc(COc2nnc(Nc3ccc(Cl)cc3)c3ccoc23)ccn1`, for which the Potency entry in test [1], in test [5], in test [10] and in [13] was “inactive” each time. In addition, the Potency in test [16] was 26.4 µM (active); in test [15], 5.26 µM (active); in test [8], 9.35 µM (active); in test [19], 29.6 µM (active).

As to `CN1CC(=O)NC1=NC(=O)Nc1cccc(Cl)c1`, the Potency result in test [1] and in test [15] was “inactive” throughout. Further, the Potency in test [16] was 20.9 µM (active); in [7], 5.26 µM (active); in [8], 4.69 µM (active); in test [9], 14.8 µM (active); in test [10] it was 13.2 µM (active); in test [12], 14.8 µM (active). Further, the figures for the Potency in test [19] and in test [13] were 8.33 µM (active) and 16.6 µM (active), respectively.

For `O=C(NCCCCN1CCOCC1)c1cc2ccccc2o1`, the Potency entry in test [1], in test [16], in [14], in [17], in test [6] and in test [7] was “inactive” in each case. The Potency result in [8], in test [9], in test [10], in test [19] and in [13] was “inactive” throughout. Further, the viability (% of DMSO) in test [18] is 159% (active).

Consider `C[C@@H](O)[C@H]1C(=O)N2C(C(=O)OCOC(=O)C(C)(C)C)=C(SC3CN(C4=NCCS4)C3)[C@H](C)[C@H]12`, for which the Potency entry in test [1], in test [5], in [14], in test [15], in [17] and in [6] was “inactive” throughout. Also, the Potency entry in [7], in test [9], in test [10], in test [11] and in [13] was “inactive” each time. In addition, the Potency in test [19] was 16.6 µM (active).

As to `Cc1cccc(Nc2nc(N[C@@H]3CCCC[C@H]3N)ncc2C(N)=O)c1`, the Potency entry in [1] was “inactive”. Moreover, the Potency was 0.187 µM (active) in test [5]; 20.9 µM (active) in test [14]; 16.6 µM (active) in test [17]; 20.9 µM (active) in test [6]; 26.4 µM (active) in test [7]; 16.6 µM (active) in test [8]. Besides, the Potency in [9] was 4.18 µM (active); in [10], 16.6 µM (active); in test [12], 1.48 µM (active); in test [19], 16.6 µM (active).

In the case of `O=C(O)c1nc(=O)[nH]c(=O)[nH]1`, in test [1], the activity change, negative = inhibition is 4.26% [at 0.409 µM]. In addition, the Potency result in test [16], in test [14], in [15], in test [17], in [6] and in test [7] was “inactive” each time. For the same compound, the Potency entry in [8], in test [9], in test [12] and in test [13] was “inactive” each time.

For the compound `CN1CCN2c3ncccc3Cc3ccccc3C2C1` (configuration not stated), the Potency result in [1], in [5], in test [14], in [17], in test [6] and in test [7] was “inactive” throughout. Further, the Potency result in test [8], in test [9], in test [10], in [12] and in test [13] was “inactive” each time.

The values above are taken from PubChem BioAssay (NCATS).
